Results filed as inconclusive are left out. Active and inactive are the calls of the source. Unless noted, calls follow the shape of the dose curve; as a rule, active = well fitted curve in the direction sought with a large enough effect; inconclusive = small, poorly fitted or top-dose-only effect, or another doubt; inactive = no such curve, though single readings can be large; an effect the other way counts as inactive or inconclusive.
Legend:
[1] = qHTS Assay for Identification of Small Molecule Inducers of Hypoxia Response (AID 2120; active = well fitted curve in the direction sought with a large enough effect in the signal ratio, with a control signal flat, not every such curve was filed as active; the % refers to the signal ratio)
Procedure, shortened: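 HRE-bla ME-180 cells in Opti-MEM with 0.5% dialyzed FBS, pre-plated 4-5 h, then compound titration for 17 h at 37 degrees Celsius. CCF4 loaded 2.5 h at room temperature; 460/530 nm ratio gave %Activity and AC50 for induction.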

[2] = Cytometric Cell-Based qHTS for Inhibitors of the mTORC1 Signaling Pathway in MEF (Tsc2-/-, p53-/-) Cells (AID 2660);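 also: percent of cells above a phospho-rpS6 to PI ratio cutoff in each well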
Procedure, shortened: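 Tsc2-/-, p53-/- MEFs (empty vector) exposed to compound 24 h at 37 C, fixed, stained with Alexa-488 anti-phospho-rpS6 Ser235/236 and propidium iodide. Acumen laser scanning; phospho-S6/PI ratio thresholded against 7.5 nM rapamycin, reported as % positive cells.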

[3] = High Content Imaging Cell-Based qHTS for Inhibitors of the mTORC1 Signaling Pathway in MEF (Tsc2-/-, p53-/-) Cells (AID 2666); details: at 38.3 µM (top of the series);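 also: percent of cells scored positive for phospho-rpS6 Ser235/236 immunostaining by imaging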
Procedure, shortened: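 Cells were plated, dosed with compound after 24 hrs, and incubated another 24 hrs at 37 degree Celsius. Fixed cells were immunostained for phospho-rpS6 Ser235/236 and counterstained, and the normalized signal was scored as % active cells against rapamycin and DMSO controls.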

[4] = High Content Imaging Cell-Based qHTS for Inhibitors of the mTORC1 Signaling Pathway in MEF Cells (AID 2667);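 also: Tsc2-/- p53-/- MEFs stably re-expressing wild-type Tsc2 exposed 24 h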
Procedure, shortened: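 Immunofluorescence for rpS6 phosphorylation in MEFs of Tsc2-/-, p53-/- background rescued with WT Tsc2. Compound exposure lasted 24 hrs. Inhibition was scored against rapamycin-treated control wells.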

[5] = Cytometry Cell-Based qHTS for Inhibitors of the mTORC1 Signaling Pathway in MEF cells (AID 2668);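 also: Tsc2-/- p53-/- mouse embryonic fibroblasts stably re-expressing wild-type Tsc2; percent cells positive for phospho-rpS6 Ser235/236 relative to propidium iodide stain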
Procedure, shortened: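 MEFs (Tsc2-/-, p53-/- stably expressing WT Tsc2) treated 24 h at 37 degree Celsius, fixed, stained with Alexa-488 anti-phospho-rpS6 Ser235/236 and propidium iodide; Acumen laser scanning. Reported as % positive cells, phospho-S6 normalized to PI.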

[6] = molecular target: Ubiquitin carboxyl-terminal hydrolase 2 (Homo sapiens) (UniProt O75604); test: qHTS Validation Assay for Inhibitors of Ubiquitin-specific Protease USP2a Using CHOP2 as the Reporter (AID 463106)
Procedure, shortened: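 10nM USP2 core + cpd, 30min RT; add 25nM Ub-CHOP2/25nM substrate; 60min RT; FI 485/531nm. Buffer Tris pH 8.0, CaCl2, BME, CHAPS. Norm. to NEM = 100% inhibition; time-zero read flags fluorescent artifacts.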

[7] = molecular target: DNA polymerase III PolC-type (Bacillus subtilis (strain 168)) (UniProt P13267); test: qHTS Validation Assay for the Inhibitors of DNA Replication in Gram-Positive Bacteria (AID 485295);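 also: PicoGreen fluorescence of double-stranded DNA made on primed circular M13 template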
Procedure, shortened: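 Reconstituted B. subtilis Pol III holoenzyme (PolC, beta clamp, SSB, primase) preincubated with compound, then M13Gori single-stranded circular template with dNTPs/NTPs added; room temperature reaction. Stopped with EDTA/PicoGreen; dsDNA fluorescence read, EDTA as full-inhibition control.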

[8] = molecular target: Tumor susceptibility gene 101 protein (Homo sapiens) (UniProt Q99816); test: qHTS Validation Assay for Iinhibitors of HIV-1 Budding by Blocking the Interaction of PTAP/TSG101 (AID 485342; calls by dose curve)
Procedure, shortened: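 Tsg101 binding domain (10 uM) with FITC-labeled PTAP peptide (50 nM) in HEPES pH 7.5 buffer, 20 min at r.t. with compounds. Binding measured by fluorescence polarization.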

[9] = qHTS Validation Assay to Find Inhibitors of Chronic Active B-Cell Receptor Signaling (AID 485345; active = well fitted curve in the direction sought with a large enough effect in the main read-out, with a control signal flat, not every such curve was filed as active)
Procedure, shortened: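 Read-out: ratio of filter-corrected green (IkappaBalpha fusion) to red (native) luciferase signal in doxycycline-induced TMD8 cells after 4 h at 37C. Titration spanned 46 uM–3 nM; Data were normalised to basal cells and 10 uM MG-132 wells.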

[10] = molecular target: Beta-2 adrenergic receptor (Homo sapiens) (UniProt P07550); test: qHTS validation assay of beta-arrestin-biased ligands of beta2-adrenergic receptor (AID 485366)
Procedure, shortened: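 Tango cells expressing recombinant beta2-AR and beta-arrestin with tTA-driven luciferase, in DMEM with 1% FBS. Compounds were titrated up to 46 microM for 18 hr at 37 degrees C. Luminescence was read 15 min after substrate; curves were fitted and class-assigned.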

[11] = molecular target: ATP-dependent 6-phosphofructokinase (Trypanosoma brucei brucei) (UniProt O15648); test: qHTS Validation Assay to Find Inhibitors of T. brucei phosphofructokinase (AID 485368); details: T. brucei PFK enzyme assay, qHTS 7-point titration; at 57.5 µM (top of the series)
Procedure, shortened: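 Activity was read as ADP production by luminescence (ADP-Glo) after 45 min at room temperature. The enzyme was 1.25nM PFK in 0.1M TEA pH 8.0 with 0.5 mM F6P, 0.1mM ATP and 5 mM MgCl2. Compounds were titrated up to 57 uM and % activity normalized to no-enzyme and full-enzyme controls.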

[12] = molecular target: Thioredoxin reductase 1, cytoplasmic (Rattus norvegicus) (UniProt O89049); test: qHTS Assay for Substrates of Mammalian Selenoprotein Thioredoxin Reductase 1 (TrxR1) (AID 488772);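 also: NADPH fluorescence in the first read after selenite addition and not the 8 min delta; a drop in NADPH fluorescence below the no-compound background marks a TrxR1 substrate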
Procedure, shortened: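 Quantitative HTS in Tris-HCl buffer at pH 7.5 with EDTA and Tween-20, using rat TrxR1, 400 uM NADPH and 400 uM selenite (final). A fall in initial NADPH fluorescence relative to background marked substrate behaviour.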

[13] = molecular target: Thioredoxin reductase 1, cytoplasmic (Rattus norvegicus) (UniProt O89049); test: qHTS Assay for Inhibitors of Mammalian Selenoprotein Thioredoxin Reductase 1 (TrxR1) (AID 488773);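 also: drop in NADPH fluorescence over an 8 min run after selenite addition; nearly all actives have a fitted effect of over 40% in size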
Procedure, shortened: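 Steps: enzyme (90 nM) plus NADPH (400 uM final), 5 min at ~22 deg C; compound added, 15 min; selenite (400 uM final) added; fluorescence followed for 8 min. Concentration-response curves derived from the normalized delta values.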

[14] = molecular target: Flap endonuclease 1 (Homo sapiens) (UniProt P39748); test: qHTS Validation Assay for the Inhibitors of Human Flap endonuclease 1 (FEN1) (AID 488816)
Procedure, shortened: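 Readings taken at 0 and 15 min after starting the reaction with 50 nM (final) substrate supplied the signal. Compounds had first sat with 10 nM FEN1 reagent for 15 min at room temperature. Values come from Hill-equation concentration-response fits.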

[15] = molecular target: Ferritin light chain (Equus caballus) (UniProt P02791); test: qHTS Validation Assay for Identification of Novel General Anesthetics (AID 2323)
Procedure, shortened: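 Horse-spleen apoferritin (10 uM) in PBS with 50% saturated 1-aminoanthracene; compounds pin-transferred, 10 min at room temperature. Fluorescence read at 380/535 nm, normalized to free 1-AMA and 1-AMA/apoferritin values; four-parameter Hill fit.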

[16] = molecular target: ATP-dependent DNA helicase Q1 (Homo sapiens) (UniProt P46063); test: qHTS Validation Assay for Inhibitors of RecQ-Like Dna Helicase 1 (RECQ1) (AID 2353)
Procedure, shortened: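 50 nM RECQ1T1 preincubated 15 min with compound in Tris pH 8.0 buffer with MgCl2, DTT, Tween-20 and 2.5 ug/ml poly(dI-dC); started with 200 nM TAMRA/BHQ-2 forked duplex and 2 mM ATP. Unwinding read as fluorescence (525/598 nm), two reads 2 h apart.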

[17] = molecular target: RecQ-like DNA helicase BLM (Homo sapiens) (UniProt P54132); test: qHTS Validation Assay for Inhibitors of Bloom's syndrome helicase (BLM) (AID 2364)
Procedure, shortened: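 Forked 20-bp duplex substrate (200 nM, TAMRA/BHQ-2) plus 2 mM ATP added after 15 min compound preincubation with 50 nM enzyme, pH 8.0, poly(dI-dC) 2.5 ug/ml. Strand separation followed by fluorescence (525/598 nm) over 2 h, normalized to enzyme-free and DMSO controls.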

[18] = Validation screen for small molecules that induce DNA re-replication in MCF 10A normal breast cells (AID 463097); also: nearly all actives have a fitted effect of over 60% in size
Procedure, shortened: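 MCF 10A cells exposed to compound 48 hr at 37 C, 5% CO2, then Hoechst-stained 40 min. Laser-scanning imaging of nuclear DNA content (405 nm ex, 500-530 nm em); re-replication scored as rise in nuclei with elevated fluorescence intensity.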

[19] = Quantitative high throughput screen for delayed death inhibitors of the malarial parasite plastid, 48 hour incubation (AID 488752); also: nearly all actives have a fitted effect of over 65% in size
Procedure, shortened: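 Erythrocytes infected with firefly luciferase-expressing P. falciparum (2% hematocrit, 0.1% parasitemia) cultured with compound for 48 h at 37 C, 5% CO2, in RPMI 1640/0.5% Albumax. Growth inhibition read as loss of luminescence.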

Measured: outcome

Chain of Thioredoxin reductase 1, cytoplasmic (Rattus norvegicus) (O89049 whole entry, looked up): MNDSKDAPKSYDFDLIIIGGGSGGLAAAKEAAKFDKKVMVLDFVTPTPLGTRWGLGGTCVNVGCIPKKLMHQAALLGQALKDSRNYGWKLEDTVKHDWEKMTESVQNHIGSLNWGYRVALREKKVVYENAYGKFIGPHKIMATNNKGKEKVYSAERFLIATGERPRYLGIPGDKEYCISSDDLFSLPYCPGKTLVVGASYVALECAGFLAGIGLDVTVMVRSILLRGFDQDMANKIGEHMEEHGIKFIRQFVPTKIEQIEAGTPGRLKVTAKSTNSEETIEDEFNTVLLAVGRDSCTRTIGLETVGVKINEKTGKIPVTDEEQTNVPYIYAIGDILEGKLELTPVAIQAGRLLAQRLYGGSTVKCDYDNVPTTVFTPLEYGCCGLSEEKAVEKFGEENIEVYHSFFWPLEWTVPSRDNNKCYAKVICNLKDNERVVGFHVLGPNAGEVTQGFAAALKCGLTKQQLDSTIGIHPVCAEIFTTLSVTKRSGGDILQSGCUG
Chain of Ubiquitin carboxyl-terminal hydrolase 2 (Homo sapiens) (O75604 whole entry, looked up): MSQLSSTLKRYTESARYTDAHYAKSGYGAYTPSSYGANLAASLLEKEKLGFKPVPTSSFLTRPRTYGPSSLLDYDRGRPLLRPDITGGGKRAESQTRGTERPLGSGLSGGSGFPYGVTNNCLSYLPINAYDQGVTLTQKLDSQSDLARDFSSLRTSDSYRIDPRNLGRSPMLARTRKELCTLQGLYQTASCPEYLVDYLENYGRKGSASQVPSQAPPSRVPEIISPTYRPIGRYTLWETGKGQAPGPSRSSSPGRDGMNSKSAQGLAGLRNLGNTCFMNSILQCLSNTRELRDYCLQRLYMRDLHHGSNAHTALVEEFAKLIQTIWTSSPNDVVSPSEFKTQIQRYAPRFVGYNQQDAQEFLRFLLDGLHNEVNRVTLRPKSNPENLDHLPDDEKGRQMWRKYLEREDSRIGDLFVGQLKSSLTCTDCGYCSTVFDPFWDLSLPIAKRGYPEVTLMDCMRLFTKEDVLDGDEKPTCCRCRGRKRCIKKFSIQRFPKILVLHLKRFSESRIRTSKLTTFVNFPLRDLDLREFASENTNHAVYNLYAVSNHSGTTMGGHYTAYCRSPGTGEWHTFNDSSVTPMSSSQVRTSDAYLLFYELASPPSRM
Chain of Flap endonuclease 1 (Homo sapiens) (P39748 whole entry, looked up): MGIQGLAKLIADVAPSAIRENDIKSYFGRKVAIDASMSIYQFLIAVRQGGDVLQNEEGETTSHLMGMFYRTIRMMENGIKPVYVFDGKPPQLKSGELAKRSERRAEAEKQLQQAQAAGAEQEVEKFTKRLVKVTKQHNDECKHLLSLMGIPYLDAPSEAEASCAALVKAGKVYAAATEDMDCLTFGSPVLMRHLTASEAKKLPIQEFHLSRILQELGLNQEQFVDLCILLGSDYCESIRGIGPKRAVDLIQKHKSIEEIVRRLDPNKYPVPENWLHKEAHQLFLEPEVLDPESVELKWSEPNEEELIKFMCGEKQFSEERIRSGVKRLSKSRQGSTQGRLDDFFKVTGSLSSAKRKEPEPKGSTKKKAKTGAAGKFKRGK
Chain of DNA polymerase III PolC-type (Bacillus subtilis (strain 168)) (P13267 whole entry, looked up): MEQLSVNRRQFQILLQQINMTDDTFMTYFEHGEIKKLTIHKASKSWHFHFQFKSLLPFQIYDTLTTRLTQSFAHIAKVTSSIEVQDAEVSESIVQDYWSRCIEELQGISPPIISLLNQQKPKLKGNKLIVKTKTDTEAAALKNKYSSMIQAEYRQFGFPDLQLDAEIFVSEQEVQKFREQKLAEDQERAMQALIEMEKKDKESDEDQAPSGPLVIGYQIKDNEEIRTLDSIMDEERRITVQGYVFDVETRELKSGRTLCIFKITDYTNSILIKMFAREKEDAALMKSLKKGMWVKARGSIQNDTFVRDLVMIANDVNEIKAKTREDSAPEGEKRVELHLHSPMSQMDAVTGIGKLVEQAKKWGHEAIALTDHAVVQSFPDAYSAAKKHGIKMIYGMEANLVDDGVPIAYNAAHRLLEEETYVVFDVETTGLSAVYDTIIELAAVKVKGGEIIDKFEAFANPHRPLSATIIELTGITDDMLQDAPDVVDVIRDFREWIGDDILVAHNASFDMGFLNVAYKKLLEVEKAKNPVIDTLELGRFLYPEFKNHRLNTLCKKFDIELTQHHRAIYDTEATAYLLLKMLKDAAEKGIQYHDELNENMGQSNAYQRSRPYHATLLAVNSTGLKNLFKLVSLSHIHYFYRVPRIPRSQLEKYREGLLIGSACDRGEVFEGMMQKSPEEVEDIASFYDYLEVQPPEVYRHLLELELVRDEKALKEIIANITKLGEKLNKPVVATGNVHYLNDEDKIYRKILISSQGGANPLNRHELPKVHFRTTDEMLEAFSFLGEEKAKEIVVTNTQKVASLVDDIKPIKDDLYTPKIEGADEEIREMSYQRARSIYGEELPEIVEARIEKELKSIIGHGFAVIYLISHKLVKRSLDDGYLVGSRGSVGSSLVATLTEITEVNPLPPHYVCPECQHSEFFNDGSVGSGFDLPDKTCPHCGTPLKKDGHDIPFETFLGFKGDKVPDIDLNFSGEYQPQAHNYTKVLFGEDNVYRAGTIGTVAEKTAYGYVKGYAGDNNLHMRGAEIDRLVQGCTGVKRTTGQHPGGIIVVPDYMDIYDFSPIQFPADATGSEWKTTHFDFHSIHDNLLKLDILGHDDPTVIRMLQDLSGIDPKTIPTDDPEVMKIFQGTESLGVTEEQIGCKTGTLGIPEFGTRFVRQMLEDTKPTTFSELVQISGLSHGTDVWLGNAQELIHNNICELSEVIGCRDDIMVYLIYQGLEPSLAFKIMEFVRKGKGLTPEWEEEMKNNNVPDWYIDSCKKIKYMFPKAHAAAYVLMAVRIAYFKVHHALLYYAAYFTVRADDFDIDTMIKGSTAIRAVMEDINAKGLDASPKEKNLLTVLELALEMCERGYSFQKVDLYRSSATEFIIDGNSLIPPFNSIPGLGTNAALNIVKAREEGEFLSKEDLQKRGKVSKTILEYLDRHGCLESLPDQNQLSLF
Chain of Beta-2 adrenergic receptor (Homo sapiens) (P07550 whole entry, looked up): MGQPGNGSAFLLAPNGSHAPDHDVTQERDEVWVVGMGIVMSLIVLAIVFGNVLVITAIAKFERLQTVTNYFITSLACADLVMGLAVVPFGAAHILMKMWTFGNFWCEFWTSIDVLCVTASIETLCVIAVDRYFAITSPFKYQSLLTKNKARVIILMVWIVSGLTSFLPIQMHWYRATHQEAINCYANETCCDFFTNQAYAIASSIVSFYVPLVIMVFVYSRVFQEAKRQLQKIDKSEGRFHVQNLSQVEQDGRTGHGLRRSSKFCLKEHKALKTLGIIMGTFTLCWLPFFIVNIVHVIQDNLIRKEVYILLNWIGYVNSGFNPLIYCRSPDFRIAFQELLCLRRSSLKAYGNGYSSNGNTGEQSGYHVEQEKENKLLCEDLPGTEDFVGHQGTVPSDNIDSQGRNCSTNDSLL
Chain of Tumor susceptibility gene 101 protein (Homo sapiens) (Q99816 whole entry, looked up, the tested form may be a part): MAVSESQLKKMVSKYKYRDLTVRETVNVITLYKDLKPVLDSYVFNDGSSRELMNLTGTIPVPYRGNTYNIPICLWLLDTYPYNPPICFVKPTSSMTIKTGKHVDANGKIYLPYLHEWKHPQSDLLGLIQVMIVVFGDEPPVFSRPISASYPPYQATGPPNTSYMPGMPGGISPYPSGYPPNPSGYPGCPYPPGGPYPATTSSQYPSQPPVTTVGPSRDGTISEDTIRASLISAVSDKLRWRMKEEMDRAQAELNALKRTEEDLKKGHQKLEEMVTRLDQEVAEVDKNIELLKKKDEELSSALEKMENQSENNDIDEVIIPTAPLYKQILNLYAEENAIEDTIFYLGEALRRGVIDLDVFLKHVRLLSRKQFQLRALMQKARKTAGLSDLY
Chain of Ferritin light chain (Equus caballus) (P02791 2-175 limits assumed): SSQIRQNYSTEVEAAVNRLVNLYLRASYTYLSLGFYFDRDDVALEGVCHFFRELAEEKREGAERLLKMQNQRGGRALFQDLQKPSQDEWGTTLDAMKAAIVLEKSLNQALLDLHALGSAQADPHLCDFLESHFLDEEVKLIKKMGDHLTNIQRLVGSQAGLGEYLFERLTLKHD
Chain of ATP-dependent 6-phosphofructokinase (Trypanosoma brucei brucei) (O15648 whole entry, looked up): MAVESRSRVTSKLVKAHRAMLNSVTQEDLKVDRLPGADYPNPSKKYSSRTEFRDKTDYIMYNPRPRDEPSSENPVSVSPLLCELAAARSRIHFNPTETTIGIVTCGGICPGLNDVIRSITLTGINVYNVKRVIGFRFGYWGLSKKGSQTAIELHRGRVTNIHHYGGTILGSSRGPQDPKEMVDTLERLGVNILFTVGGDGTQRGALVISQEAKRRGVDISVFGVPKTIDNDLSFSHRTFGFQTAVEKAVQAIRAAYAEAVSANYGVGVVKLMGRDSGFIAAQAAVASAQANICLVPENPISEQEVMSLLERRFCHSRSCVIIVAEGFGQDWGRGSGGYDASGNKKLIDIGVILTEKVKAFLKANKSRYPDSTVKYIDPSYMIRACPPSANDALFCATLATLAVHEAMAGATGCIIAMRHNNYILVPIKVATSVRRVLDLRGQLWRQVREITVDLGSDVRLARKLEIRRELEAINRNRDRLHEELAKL

NCCNc1cccc2ccccc12
inactive: [1]

CCOC(=O)[C@H](CCc1ccccc1)N[C@@H](C)C(=O)N1[C@H](C(=O)O)C[C@H]2CCCC[C@@H]21
inactive: [2] | [3] | [4] | [5] | [6] | [7] | [8] | [9] | [10] | [11] | [12] | [13] | [14]

COc1ccc(C(Cl)=C(c2ccc(OC)cc2)c2ccc(OC)cc2)cc1
inactive: [1]

NC(N)=NCc1cccc(I)c1
inactive: [15] | [16] | [17] | [2] | [3] | [4] | [5] | [18] | [6] | [7] | [8] | [10] | [19] | [12] | [13] | [14]

NC(=O)c1ccccc1O
inactive: [1]

— PubChem BioAssay (NCATS)
